# Values joined by “and” are separate entries in the source; they are usually repeats but may differ in a detail not shown here. Equal values may be shown once. Records with an inconclusive call do not appear. A call without a number means that no potency is given here. Active and inactive are the calls of the source. The call rests on the fitted dose curve. Bridge positions count the residues as written; N and C are the ends. Square brackets hold non-standard residues; d marks the D form. Peptide text beside a SMILES is read from it. * marks the point of attachment. Octanoyl(6-Me) = CCC(C)CCCCC(=O)*; Dab = NCC[CH](N)C(=O)O
# Legend:
# [1] = Primary qHTS for inhibitors of SARS-S pseudo-typed particle cell entry (AID 1479145); conditions: outcome: dose series up to 57.1 µM unless noted; further: nearly all actives have a fitted effect of over 45% in size
# [2] = Primary qHTS for Huh7 cytotoxicity: counterscreen for inhibitors of MERS-S pseudotyped particle cell entry (AID 1479147); conditions: outcome: dose series up to 57.1 µM unless noted
# [3] = Primary qHTS for inhibitors of MERS-S pseudo-typed particle cell entry (AID 1479149); conditions: outcome: dose series up to 57.1 µM unless noted; further: nearly all actives have a fitted effect of over 60% in size
# [4] = Primary qHTS for Vero E6 cytotoxicity: counterscreen for inhibitors of SARS-S pseudo-typed particle cell entry (AID 1479150); conditions: outcome: dose series up to 57.1 µM unless noted
# [5] = Cytotoxicity counterscreen for inhibitors of SARS-CoV-2 cell entry (AID 1645845); conditions: outcome: dose series up to 57.1 µM unless noted; further: nearly all actives have a fitted effect of over 50% in size
# Outline: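 48 h compound treatment (after 1 h preincubation), HEK293-ACE2 cells, 37 C/5% CO2; ATP luminescence endpoint; normalized to cell wells and media blanks.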
# [6] = Primary qHTS to identify inhibitors of SARS-CoV-2 cell entry (AID 1645846); conditions: SARS-CoV-2 pseudovirus cell entry assay, luminescence; activity change, negative = inhibition: at 57.1 µM (top of the series) unless noted; further: nearly all actives have a fitted effect of over 45% in size
# Outline: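 Luminescence readout (Bright-Glo luciferase) 48 h after pseudoparticle addition. HEK293-ACE2 cells, 1500/well; compound pre-incubation 1 h; Normalized to spike PP and bald PP.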
structure (smiles),measurement,setting,value
CCC(C)CCCCC(=O)NC(CCN)C(=O)NC(C(=O)NC(CCN)C(=O)NC1CCNC(=O)C(C(C)O)NC(=O)C(CCN)NC(=O)C(CCN)NC(=O)C(CC(C)C)NC(=O)C(Cc2ccccc2)NC(=O)C(CCN)NC1=O)C(C)O (stereo unspecified) ({Octanoyl(6-Me)}-[Dab]T[Dab][Dab][Dab]FL[Dab][Dab]T; lactam 4-C; configuration not given here),Potency,[1],inactive
same,Potency,[2],inactive
same,Potency,[3],inactive
same,Potency,[4],inactive
same,Potency,[5],inactive
same,"activity change, negative = inhibition",[6],-13.5% [at 27.1 µM]
CO/N=C(/C(=O)N[C@@H]1C(=O)N2C(C(=O)O)=CCS[C@H]12)c1csc(N)n1,Potency,[1],inactive
same,Potency,[2],inactive
same,Potency,[3],inactive
same,Potency,[4],inactive
same,Potency,[5],inactive
same,"activity change, negative = inhibition",[6],-20.9%
CCC=CCC=CCC=CCCCCCCCC(=O)O,Potency,[1],inactive
same,Potency,[2],inactive
same,Potency,[3],inactive
same,Potency,[4],inactive
same,Potency,[5],inactive
same,Potency,[6],inactive
CO[C@H]1C[C@@H](O[C@@H]2/C(C)=C/C[C@@H]3C[C@@H](C[C@]4(CC[C@H](C)[C@@H](C5CCCCC5)O4)O3)OC(=O)[C@@H]3C=C(C)/C(=N/O)[C@H]4OC/C(=C\C=C\[C@@H]2C)[C@]43O)O[C@@H](C)[C@H]1O,Potency,[1],inactive
same,Potency,[2],inactive
same,Potency,[3],inactive
same,Potency,[4],inactive
same,Potency,[5],inactive
same,Potency,[6],inactive
COC(=O)CCC(=O)CN,Potency,[1],inactive
same,Potency,[2],inactive
same,Potency,[3],inactive
same,Potency,[4],inactive
same,Potency,[5],inactive
same,Potency,[6],inactive
O=C(O)c1cc(O)c2c(c1)[O][Bi][O]2,"activity change, negative = inhibition",[1],-20% [at 0.573 µM] (inactive)
same,"activity change, negative = cytotoxicity",[2],-1.24% [at 0.573 µM] (inactive)
same,outcome,[3],inactive [at 0.573 µM]
same,outcome,[4],inactive [at 0.573 µM]
same,outcome,[5],inactive [at 0.702 µM]
same,"activity change, negative = inhibition",[6],-27.2% [at 0.702 µM]
CCOC(=O)O[C@]1(C(=O)COC(=O)CC)CC[C@H]2[C@@H]3CCC4=CC(=O)C=C[C@]4(C)[C@H]3[C@@H](O)C[C@@]21C,Potency,[1],inactive
same,Potency,[2],inactive
same,Potency,[3],inactive
same,Potency,[4],inactive
same,Potency,[5],inactive
same,Potency,[6],inactive
C[C@@H]1O[C@@H](O[C@@H]2/C=C/C=C/C=C\C=C\C[C@H](C)OC(=O)/C=C/[C@H]3O[C@@H]3C[C@H](O)C[C@]3(O)C[C@@H](O)[C@@H](C(=O)O)[C@H](C2)O3)[C@H](O)[C@H](N)[C@@H]1O,"activity change, negative = inhibition",[1],-7.42% [at 11.4 µM] (inactive)
same,"activity change, negative = cytotoxicity",[2],0.894% [at 11.4 µM] (inactive)
same,outcome,[3],inactive [at 11.4 µM]
same,"activity change, negative = cytotoxicity",[4],-4.87% [at 11.4 µM] (inactive)
same,"activity change, negative = cytotoxicity",[5],1.93% [at 11.3 µM] (inactive)
same,"activity change, negative = inhibition",[6],-12.9% [at 11.3 µM]
C[C@H]1CN(C[C@H](Cc2ccccc2)C(=O)NCC(=O)O)CC[C@@]1(C)c1cccc(O)c1,Potency,[1],inactive
same,Potency,[2],inactive
same,Potency,[3],inactive
same,Potency,[4],inactive
same,Potency,[5],inactive
same,"activity change, negative = inhibition",[6],-6.59% and -17.3%
CNC(=O)C[C@@H](N)C(=O)N[C@@H](C(=O)N[C@@H]1C(=O)N2[C@@H]1SC(C)(C)[C@@H]2C(=O)O)c1ccc(O)cc1,Potency,[1],inactive
same,Potency,[2],inactive
same,Potency,[3],inactive
same,Potency,[4],inactive
same,Potency,[5],inactive
same,"activity change, negative = inhibition",[6],-19.8%
COc1cc(O)c(C(=O)Nc2nc(C(=O)NCCN(C(C)C)C(C)C)cs2)cc1OC,Potency,[1],inactive
same,Potency,[2],inactive
same,Potency,[3],inactive
same,Potency,[4],inactive
same,Potency,[5],inactive
same,"activity change, negative = inhibition",[6],-17.9%
